Measurements as given in article PMC7862700, “An all-to-all approach to the identification of sequence-specific readers for epigenetic DNA modifications on cytosine”.

Legend:
Experiment in all cases: DAPPL (digital affinity profiling via proximity ligation, sequencing); 10 mM Tris-HCl pH 7.5, 50 mM NaCl, 1 mM DTT, 4% glycerol, room temperature, 30 min; GST-TFs on glutathione beads, 16-mer random dsDNA library, 0.1% formaldehyde crosslink after washing; high values mean tight binding
FEV = biological target: T1, FEV (Homo sapiens, UniProt Q99581 1-238); conditions: protein: recombinant; tags: N-terminal GST; dsDNA, one strand shown
T1 sequence: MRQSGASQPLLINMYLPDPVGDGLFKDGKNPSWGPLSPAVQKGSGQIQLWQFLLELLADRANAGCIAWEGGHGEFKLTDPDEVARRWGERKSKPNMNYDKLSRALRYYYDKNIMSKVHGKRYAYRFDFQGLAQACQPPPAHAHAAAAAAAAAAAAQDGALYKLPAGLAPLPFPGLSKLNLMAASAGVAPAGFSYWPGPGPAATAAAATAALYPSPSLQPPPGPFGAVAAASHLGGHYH
Summary of the method: (§1)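 Binding signal is given per hexamer as its read frequency for a factor divided by its frequency in the tag-only sample. GST-fused human transcription factors were expressed in yeast, captured on glutathione beads, barcoded with DNA and pooled with that sample, then incubated with 200 nmole of a 16-mer random double-stranded DNA library in Tris/NaCl/DTT/glycerol buffer for 30 min at room temperature. The pools were then washed, crosslinked, proximity-ligated, amplified by PCR and sequenced on an Illumina NextSeq500.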

ETV5 = ETV5 (Homo sapiens, UniProt P41161 1-510); conditions: protein: recombinant; tags: N-terminal GST; dsDNA, one strand shown
Chain of ETV5 (P41161 whole entry): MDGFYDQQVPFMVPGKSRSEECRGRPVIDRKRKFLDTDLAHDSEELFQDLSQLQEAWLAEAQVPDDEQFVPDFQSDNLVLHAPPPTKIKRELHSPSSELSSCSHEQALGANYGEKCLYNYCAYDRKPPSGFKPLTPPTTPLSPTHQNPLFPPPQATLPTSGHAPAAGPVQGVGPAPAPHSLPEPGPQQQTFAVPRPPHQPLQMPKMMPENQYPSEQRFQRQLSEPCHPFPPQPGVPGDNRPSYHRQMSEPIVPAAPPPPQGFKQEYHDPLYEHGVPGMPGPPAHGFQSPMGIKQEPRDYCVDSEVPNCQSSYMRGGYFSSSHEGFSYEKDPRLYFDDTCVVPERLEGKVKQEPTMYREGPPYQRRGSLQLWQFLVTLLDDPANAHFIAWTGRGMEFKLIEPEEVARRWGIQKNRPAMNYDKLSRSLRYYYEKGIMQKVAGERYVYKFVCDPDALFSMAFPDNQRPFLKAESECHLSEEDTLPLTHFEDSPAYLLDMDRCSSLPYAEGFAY
Summary of the method: as §1

HSF1 = HSF1 (Homo sapiens, UniProt Q00613 1-529); conditions: protein: recombinant; tags: N-terminal GST; chain copies: 3; dsDNA, one strand shown
Chain of HSF1 (Q00613 whole entry): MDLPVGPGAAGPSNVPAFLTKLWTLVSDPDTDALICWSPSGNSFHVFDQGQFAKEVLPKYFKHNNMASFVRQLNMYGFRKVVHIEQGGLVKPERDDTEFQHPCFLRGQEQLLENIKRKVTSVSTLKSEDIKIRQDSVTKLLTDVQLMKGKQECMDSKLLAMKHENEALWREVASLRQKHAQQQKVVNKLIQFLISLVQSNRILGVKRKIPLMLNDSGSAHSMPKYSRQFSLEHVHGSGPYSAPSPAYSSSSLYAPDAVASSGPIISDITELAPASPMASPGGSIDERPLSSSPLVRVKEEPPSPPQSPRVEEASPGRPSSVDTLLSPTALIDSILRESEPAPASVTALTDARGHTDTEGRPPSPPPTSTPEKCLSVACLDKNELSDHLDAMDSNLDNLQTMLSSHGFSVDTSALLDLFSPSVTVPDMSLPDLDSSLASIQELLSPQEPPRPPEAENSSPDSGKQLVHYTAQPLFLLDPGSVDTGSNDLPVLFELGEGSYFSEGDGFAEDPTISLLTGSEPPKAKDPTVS
Summary of the method: as §1

SPIC = biological target: T2, SPIC (Homo sapiens, UniProt Q8N5J4 1-248); conditions: protein: recombinant; tags: N-terminal GST; dsDNA, one strand shown
T2 sequence: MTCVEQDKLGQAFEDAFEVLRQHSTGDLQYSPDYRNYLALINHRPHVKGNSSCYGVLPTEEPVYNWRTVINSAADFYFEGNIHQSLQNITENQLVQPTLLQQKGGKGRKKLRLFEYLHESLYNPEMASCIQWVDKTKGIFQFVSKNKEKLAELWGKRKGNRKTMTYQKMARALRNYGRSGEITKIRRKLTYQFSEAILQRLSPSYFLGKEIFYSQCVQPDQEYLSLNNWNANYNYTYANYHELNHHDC
Summary of the method: as §1

ELF4 = ELF4 (Homo sapiens, UniProt Q99607 1-663); conditions: protein: recombinant; tags: N-terminal GST; dsDNA, one strand shown
Chain of ELF4 (Q99607 whole entry): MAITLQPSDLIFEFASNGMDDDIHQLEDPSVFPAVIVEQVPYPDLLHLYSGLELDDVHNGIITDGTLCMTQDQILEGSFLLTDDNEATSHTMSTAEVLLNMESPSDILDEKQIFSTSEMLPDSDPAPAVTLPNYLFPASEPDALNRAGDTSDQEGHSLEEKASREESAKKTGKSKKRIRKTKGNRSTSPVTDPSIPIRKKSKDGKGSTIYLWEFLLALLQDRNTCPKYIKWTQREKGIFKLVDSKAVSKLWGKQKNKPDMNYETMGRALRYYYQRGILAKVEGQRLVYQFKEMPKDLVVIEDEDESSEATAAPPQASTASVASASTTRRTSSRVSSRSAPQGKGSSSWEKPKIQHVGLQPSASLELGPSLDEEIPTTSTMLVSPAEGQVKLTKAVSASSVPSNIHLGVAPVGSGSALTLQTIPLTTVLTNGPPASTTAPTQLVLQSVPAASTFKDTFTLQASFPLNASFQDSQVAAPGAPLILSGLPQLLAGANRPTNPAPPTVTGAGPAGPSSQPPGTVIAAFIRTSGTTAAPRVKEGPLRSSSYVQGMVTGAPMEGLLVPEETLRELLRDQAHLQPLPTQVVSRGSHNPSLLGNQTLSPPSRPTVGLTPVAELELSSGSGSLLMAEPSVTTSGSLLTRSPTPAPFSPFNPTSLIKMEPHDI
Summary of the method: as §1

ELK4 = biological target: T3, ELK4 (Homo sapiens, UniProt P28324-2 1-405); conditions: protein: recombinant; tags: N-terminal GST; dsDNA, one strand shown
T3 sequence: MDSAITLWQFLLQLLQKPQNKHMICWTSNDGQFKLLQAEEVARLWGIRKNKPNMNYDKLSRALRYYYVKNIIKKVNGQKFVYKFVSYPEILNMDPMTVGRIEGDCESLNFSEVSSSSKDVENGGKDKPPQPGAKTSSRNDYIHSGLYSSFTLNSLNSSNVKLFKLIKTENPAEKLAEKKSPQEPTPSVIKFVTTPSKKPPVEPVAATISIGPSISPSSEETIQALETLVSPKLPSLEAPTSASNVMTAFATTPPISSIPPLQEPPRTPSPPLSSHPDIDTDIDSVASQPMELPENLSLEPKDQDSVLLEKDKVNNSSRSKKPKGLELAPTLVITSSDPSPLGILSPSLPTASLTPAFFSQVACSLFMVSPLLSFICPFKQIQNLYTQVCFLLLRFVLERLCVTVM
Summary of the method: as §1

ETV2 = biological target: T4, ETV2 (Homo sapiens, UniProt O00321 1-342); conditions: protein: recombinant; tags: N-terminal GST; dsDNA, one strand shown
T4 sequence: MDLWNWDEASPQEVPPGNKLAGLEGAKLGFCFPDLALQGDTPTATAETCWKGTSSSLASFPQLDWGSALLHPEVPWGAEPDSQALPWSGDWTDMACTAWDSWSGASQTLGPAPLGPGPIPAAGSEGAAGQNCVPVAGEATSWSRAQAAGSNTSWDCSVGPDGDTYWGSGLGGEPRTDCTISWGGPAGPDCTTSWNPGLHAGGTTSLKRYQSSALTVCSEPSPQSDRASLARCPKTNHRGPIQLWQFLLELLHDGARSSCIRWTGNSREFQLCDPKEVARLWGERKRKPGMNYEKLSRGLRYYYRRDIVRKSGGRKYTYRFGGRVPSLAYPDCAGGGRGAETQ
Summary of the method: as §1

ELF3 = biological target: T5, ELF3 (Homo sapiens, UniProt P78545 1-371); conditions: protein: recombinant; tags: N-terminal GST; dsDNA, one strand shown
T5 sequence: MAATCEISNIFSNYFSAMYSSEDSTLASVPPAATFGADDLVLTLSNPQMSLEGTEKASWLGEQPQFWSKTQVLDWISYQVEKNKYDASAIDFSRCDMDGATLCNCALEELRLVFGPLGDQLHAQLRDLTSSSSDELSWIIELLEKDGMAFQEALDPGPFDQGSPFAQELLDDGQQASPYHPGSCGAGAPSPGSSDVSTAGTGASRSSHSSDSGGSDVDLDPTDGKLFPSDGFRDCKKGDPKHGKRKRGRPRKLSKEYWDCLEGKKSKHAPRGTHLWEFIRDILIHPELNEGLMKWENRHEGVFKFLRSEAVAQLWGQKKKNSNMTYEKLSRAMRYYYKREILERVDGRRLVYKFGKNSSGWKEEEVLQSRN
Summary of the method: as §1

CRX = CRX (Homo sapiens, UniProt O43186 1-299); conditions: protein: recombinant; tags: N-terminal GST; dsDNA, one strand shown
Chain of CRX (O43186 whole entry): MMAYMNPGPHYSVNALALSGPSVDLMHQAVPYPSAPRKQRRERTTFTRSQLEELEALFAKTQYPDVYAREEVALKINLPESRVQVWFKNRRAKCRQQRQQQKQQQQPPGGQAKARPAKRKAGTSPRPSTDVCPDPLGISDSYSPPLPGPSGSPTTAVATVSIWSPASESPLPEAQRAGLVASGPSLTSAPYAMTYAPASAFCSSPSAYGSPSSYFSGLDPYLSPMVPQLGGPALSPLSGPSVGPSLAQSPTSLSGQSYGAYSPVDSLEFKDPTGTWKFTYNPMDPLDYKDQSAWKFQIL
Summary of the method: as §1

ETV1 = ETV1 (Homo sapiens, UniProt P50549 1-477); conditions: protein: recombinant; tags: N-terminal GST; dsDNA, one strand shown
Chain of ETV1 (P50549 whole entry): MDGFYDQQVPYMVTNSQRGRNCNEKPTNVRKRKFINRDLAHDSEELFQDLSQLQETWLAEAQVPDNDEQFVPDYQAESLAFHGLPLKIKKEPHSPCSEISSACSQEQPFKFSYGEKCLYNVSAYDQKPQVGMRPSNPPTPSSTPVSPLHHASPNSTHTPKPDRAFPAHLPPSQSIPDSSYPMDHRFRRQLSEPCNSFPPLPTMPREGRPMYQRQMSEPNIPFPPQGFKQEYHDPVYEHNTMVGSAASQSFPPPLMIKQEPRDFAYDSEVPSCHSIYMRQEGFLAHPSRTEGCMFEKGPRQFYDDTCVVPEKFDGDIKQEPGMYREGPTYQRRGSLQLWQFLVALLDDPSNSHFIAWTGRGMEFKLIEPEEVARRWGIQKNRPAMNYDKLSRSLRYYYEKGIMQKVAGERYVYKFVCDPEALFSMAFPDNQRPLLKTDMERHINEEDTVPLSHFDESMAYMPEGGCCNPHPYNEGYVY
Summary of the method: as §1

ERF = biological target: T6, ERF (Homo sapiens, UniProt P50548 1-548); conditions: protein: recombinant; tags: N-terminal GST; dsDNA, one strand shown
T6 sequence: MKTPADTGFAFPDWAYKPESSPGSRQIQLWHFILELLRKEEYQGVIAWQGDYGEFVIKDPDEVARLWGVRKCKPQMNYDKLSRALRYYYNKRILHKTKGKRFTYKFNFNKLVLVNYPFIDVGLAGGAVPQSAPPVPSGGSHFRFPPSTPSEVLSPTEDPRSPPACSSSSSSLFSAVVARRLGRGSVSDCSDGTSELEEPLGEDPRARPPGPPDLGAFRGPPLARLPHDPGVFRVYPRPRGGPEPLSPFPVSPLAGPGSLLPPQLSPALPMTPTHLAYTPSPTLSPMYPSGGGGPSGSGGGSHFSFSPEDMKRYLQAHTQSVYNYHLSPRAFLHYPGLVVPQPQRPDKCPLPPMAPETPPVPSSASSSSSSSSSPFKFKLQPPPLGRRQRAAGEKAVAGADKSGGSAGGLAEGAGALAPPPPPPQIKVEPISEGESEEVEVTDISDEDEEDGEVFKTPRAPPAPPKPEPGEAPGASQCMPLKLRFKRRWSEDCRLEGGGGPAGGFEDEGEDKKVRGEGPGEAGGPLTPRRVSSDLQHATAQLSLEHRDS
Summary of the method: as §1

ETV3L = biological target: T7, ETV3L (Homo sapiens, UniProt Q6ZN32 1-361); conditions: protein: recombinant; tags: N-terminal GST; dsDNA, one strand shown
T7 sequence: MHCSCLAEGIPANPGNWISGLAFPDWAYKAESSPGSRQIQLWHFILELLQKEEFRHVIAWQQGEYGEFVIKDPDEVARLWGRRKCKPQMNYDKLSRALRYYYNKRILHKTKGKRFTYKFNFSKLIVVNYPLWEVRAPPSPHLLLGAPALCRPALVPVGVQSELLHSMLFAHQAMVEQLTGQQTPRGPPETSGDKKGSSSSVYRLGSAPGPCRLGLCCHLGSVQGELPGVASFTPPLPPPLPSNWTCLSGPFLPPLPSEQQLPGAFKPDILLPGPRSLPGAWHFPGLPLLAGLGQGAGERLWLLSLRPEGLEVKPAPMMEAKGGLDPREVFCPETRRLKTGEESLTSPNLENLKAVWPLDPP
Summary of the method: as §1

ETS2 = biological target: T8, ETS2 (Homo sapiens, UniProt P15036 1-469); conditions: protein: recombinant; tags: N-terminal GST; dsDNA, one strand shown
T8 sequence: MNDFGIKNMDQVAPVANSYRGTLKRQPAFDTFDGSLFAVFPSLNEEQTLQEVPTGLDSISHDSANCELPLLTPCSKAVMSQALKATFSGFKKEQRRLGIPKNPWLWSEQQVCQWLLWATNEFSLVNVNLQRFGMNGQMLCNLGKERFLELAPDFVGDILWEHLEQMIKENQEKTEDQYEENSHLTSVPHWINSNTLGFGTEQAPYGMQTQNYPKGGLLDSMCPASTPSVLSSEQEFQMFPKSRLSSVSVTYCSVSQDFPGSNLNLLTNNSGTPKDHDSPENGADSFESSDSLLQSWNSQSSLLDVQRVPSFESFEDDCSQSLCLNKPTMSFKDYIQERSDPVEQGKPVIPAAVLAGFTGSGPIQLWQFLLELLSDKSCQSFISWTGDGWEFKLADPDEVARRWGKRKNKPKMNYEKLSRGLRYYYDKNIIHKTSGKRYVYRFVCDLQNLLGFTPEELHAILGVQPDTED
Summary of the method: as §1

SPDEF = biological target: T9, SPDEF (Homo sapiens, UniProt O95238 1-335); conditions: protein: recombinant; tags: N-terminal GST; dsDNA, one strand shown
T9 sequence: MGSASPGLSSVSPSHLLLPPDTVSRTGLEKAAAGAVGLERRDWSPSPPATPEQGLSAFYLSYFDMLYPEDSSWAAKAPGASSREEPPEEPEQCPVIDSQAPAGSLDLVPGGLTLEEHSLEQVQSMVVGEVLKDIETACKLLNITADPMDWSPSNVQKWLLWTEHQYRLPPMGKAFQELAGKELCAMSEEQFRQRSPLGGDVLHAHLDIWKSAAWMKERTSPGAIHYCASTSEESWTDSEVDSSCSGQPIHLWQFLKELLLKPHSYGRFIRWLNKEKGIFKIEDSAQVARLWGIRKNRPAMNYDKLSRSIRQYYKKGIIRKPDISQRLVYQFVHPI
Summary of the method: as §1

ETV7 = biological target: T10, ETV7 (Homo sapiens, UniProt Q9Y603 1-341); conditions: protein: recombinant; tags: N-terminal GST; dsDNA, one strand shown
T10 sequence: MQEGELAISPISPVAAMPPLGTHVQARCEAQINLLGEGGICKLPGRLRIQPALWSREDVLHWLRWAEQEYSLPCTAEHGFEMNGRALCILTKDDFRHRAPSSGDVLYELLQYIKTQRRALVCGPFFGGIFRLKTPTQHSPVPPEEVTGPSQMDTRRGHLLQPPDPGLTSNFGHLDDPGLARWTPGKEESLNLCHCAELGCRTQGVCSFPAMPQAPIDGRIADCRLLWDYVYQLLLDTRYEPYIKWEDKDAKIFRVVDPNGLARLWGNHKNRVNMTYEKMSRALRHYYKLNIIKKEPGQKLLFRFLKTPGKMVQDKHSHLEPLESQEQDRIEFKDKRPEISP
Summary of the method: as §1

ELF5 = biological target: T11, ELF5 (Homo sapiens, UniProt Q9UKW6-2 1-255); conditions: protein: recombinant; tags: N-terminal GST; dsDNA, one strand shown
T11 sequence: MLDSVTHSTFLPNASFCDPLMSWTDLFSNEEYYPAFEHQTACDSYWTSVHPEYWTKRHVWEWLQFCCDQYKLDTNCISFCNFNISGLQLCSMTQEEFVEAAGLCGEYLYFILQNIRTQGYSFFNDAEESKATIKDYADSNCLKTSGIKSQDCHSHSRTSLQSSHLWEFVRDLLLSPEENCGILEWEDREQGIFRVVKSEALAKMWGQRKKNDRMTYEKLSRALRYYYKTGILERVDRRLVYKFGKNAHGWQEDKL
Summary of the method: as §1

ETV3 = biological target: T12, ETV3 (Homo sapiens, UniProt P41162-2 1-143); conditions: protein: recombinant; tags: N-terminal GST; dsDNA, one strand shown
T12 sequence: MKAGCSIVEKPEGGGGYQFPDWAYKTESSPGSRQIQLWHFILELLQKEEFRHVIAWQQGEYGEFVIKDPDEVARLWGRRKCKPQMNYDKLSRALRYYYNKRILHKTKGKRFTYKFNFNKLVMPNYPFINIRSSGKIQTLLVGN
Summary of the method: as §1

ETV6 = ETV6 (Homo sapiens, UniProt P41212 1-452); conditions: protein: recombinant; tags: N-terminal GST; dsDNA, one strand shown
Chain of ETV6 (P41212 whole entry): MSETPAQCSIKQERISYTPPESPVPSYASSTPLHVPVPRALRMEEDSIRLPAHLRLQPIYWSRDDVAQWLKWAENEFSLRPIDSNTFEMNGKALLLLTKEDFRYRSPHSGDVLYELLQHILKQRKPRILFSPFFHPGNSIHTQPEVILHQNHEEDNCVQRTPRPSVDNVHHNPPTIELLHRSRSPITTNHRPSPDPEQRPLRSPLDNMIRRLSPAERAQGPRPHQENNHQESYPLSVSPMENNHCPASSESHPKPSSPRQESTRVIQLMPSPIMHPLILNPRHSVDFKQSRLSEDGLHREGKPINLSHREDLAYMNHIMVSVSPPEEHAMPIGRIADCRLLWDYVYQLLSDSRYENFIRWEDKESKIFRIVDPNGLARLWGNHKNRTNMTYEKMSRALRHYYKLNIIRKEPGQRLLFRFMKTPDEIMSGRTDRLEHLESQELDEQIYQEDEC
Summary of the method: as §1

**Q.** Which results are given for CTCTGT?
**A.** binding signal (FEV): 1.39 fold enrichment (6-mer frequency, TF over GST control); binding signal (ETV5): 1.42 fold enrichment (6-mer frequency, TF over GST control); binding signal (HSF1): 1.15 fold enrichment (6-mer frequency, TF over GST control); binding signal (SPIC): 1.5 fold enrichment (6-mer frequency, TF over GST control); binding signal (ELF4): 1.33 fold enrichment (6-mer frequency, TF over GST control); binding signal (ELK4): 1.5 fold enrichment (6-mer frequency, TF over GST control); binding signal (ETV2): 1.39 fold enrichment (6-mer frequency, TF over GST control); binding signal (ELF3): 1.4 fold enrichment (6-mer frequency, TF over GST control); binding signal (CRX): 1.18 fold enrichment (6-mer frequency, TF over GST control); binding signal (ETV1): 1.43 fold enrichment (6-mer frequency, TF over GST control); binding signal (ERF): 1.5 fold enrichment (6-mer frequency, TF over GST control); binding signal (ETV3L): 1.33 fold enrichment (6-mer frequency, TF over GST control); binding signal (ETS2): 1.5 fold enrichment (6-mer frequency, TF over GST control); binding signal (SPDEF): 1.45 fold enrichment (6-mer frequency, TF over GST control); binding signal (ETV7): 1.43 fold enrichment (6-mer frequency, TF over GST control); binding signal (ELF5): 1.37 fold enrichment (6-mer frequency, TF over GST control); binding signal (ETV3): 1.43 fold enrichment (6-mer frequency, TF over GST control); binding signal (ETV6): 1.44 fold enrichment (6-mer frequency, TF over GST control)
